HCMV inh = blocks human cytomegalovirus replication | HFF cells, HCMV-luciferase reporter, 72 h; hits give low values | activity change, negative = inhibition, % at 57.5 µM | hit rate 4.5% among 410,000; in the data active = activity change below about -60%; inconclusive = no clear call, values can overlap the other calls; inactive = above about -39%
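Two compound doses tested in HFFs infected with HCMV-luciferase, MOI 1 PFU/cell, 72 h at 37C. Lysate luminescence read with OneGlo; data normalized against buffer-only and 10uM Salinomycin inhibitor controls.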
MARV entry inh = blocks Marburg virus binding to or entry into cells. Marburg virus pseudotyped entry inhibition, cell reporter. hit rate 1.8% among 300,000. AID 540276. Potency, µM (doses to about 37.8 µM), usual class: inhibitors; calls by dose curve; tested in HEK293 cells
HCV inh = HCV inhibition. Huh7.5.1 HCVcc-Cre infection, luciferase reporter, 44 h. Potency, µM (series often up to 41.8 µM), actives largely listed as inhibitors. hit rate 3.4% among 340,000. AID 651820; active = well fitted inhibition curve with a large enough effect; inconclusive = small, poorly fitted or top-dose-only effect, or another doubt; inactive = no such curve, though single readings can be large or run the other way
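Cells seeded at 1,000/well and cultured 4 h, then compounds added followed by HCVcc-Cre virus (~0.5 moi). After 44 h further culture, luciferase substrate was added, plates held 15 min at room temperature, and luminescence read for 15 sec.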
LASV entry inh = inhibitors of Lassa virus binding or cell entry; Lassa virus pseudotype entry inhibition, cell reporter; Potency, µM (series often up to 37.9 µM), actives largely listed as inhibitors; hit rate 1.2% among 300,000; AID 540256; calls by dose curve; tested in HEK293 cells; note: nearly all actives have a fitted effect of over 50% in size
SARS PLP yeast = inhibitors of SARS-CoV papain-like protease in yeast. S. cerevisiae expressing SARS-CoV PLpro, growth rescue. Potency, µM (top dose mostly 32.9 µM), usual class: activators. hit rate 0.19% among 330,000. AID 485353; calls by dose curve; note: nearly all actives have a fitted effect of over 55% in size
FMDV antiviral = blocks foot and mouth disease virus. FMDV antiviral cell-based qHTS. Potency, µM (highest dose often 57.9 µM), usual class: inhibitors. hit rate 1.2% among 410,000; calls by dose curve; tested in HEK293T cells; note: read-out not given here; nearly all actives have a fitted effect of over 45% in size
Each line names hits and unclear results; the compound was inactive in the other large screens. Shown are actives, neighbours in structure and some others; about 8% of the full set was active somewhere.

Cc1cccn2c(=O)c(/C=C(\C#N)C(=O)NC3CCS(=O)(=O)C3)c(N3CCC(C(N)=O)CC3)nc12 (stereo not given)	HCMV inh inconclusive
COc1ccc(C2CC(c3ccccc3)=NN2c2ccc(S(N)(=O)=O)cc2)cc1OC (stereo not given)	MARV entry inh inconclusive, LASV entry inh 11µM
CN1/C(=C\C(=O)CN2C(=O)NC3(CCCCCC3)C2=O)C(C)(C)c2ccccc21	HCMV inh inconclusive, MARV entry inh inconclusive, HCV inh inconclusive, LASV entry inh inconclusive, FMDV antiviral 20µM
CSCCC(C(=O)Nc1c(C)cccc1C)n1c(-c2ccc(C(F)(F)F)cc2)nc2ccccc21 (stereo not given)	none (no result: MARV entry inh, HCV inh, LASV entry inh, SARS PLP yeast)
COCCCNC(=O)CN1C(=O)c2c(c3ccccc3n2C)C1c1ccc(OC)cc1 (stereo not given)	HCMV inh inconclusive (no result: MARV entry inh, HCV inh, SARS PLP yeast)
CCNc1ccc(-c2nc(-c3ccccn3)no2)cc1[N+](=O)[O-]	HCMV inh -106 (no result: HCV inh, SARS PLP yeast)
O=C1CC(c2ccc(F)cc2)CC2=C1C(c1ccc([N+](=O)[O-])o1)Nc1ccccc1N2 (stereo not given)	MARV entry inh 10µM, HCV inh inconclusive, LASV entry inh inconclusive
CC(=O)Nc1ccc(NC(=O)C2CCCN2C(=O)Nc2ccccc2[N+](=O)[O-])cc1 (stereo not given)	none
Cc1cc(C)c2nc(-c3ccccc3)ccc2c1	none (no result: MARV entry inh, HCV inh, LASV entry inh, SARS PLP yeast)
COc1ccc(C(=O)Nc2ccc(NC(=O)c3cnccn3)cn2)cc1	HCV inh 13µM (no result: FMDV antiviral)
CN(C)c1cc[n+](Cc2c(Cl)cccc2Cl)cc1	HCMV inh -87.4, MARV entry inh inconclusive, HCV inh inconclusive, LASV entry inh inconclusive, FMDV antiviral inconclusive
Cc1cccc(-c2cccc(NC(=O)C3CCCN(C(=O)c4csc(C)n4)C3)c2)c1 (stereo not given)	HCMV inh inconclusive, HCV inh 7.9µM (no result: MARV entry inh, LASV entry inh)
Cc1c(C(=O)NCCc2ccccc2)oc2ccccc12	MARV entry inh 6.3µM, LASV entry inh inconclusive
COc1cc2c(cc1NC(=O)CN(C)Cc1cccc(OC)c1OC)oc1ccccc12	MARV entry inh inconclusive, HCV inh 3.5µM
Cc1ccc(NCCC(=O)c2cccs2)cc1	none (no result: MARV entry inh, LASV entry inh)
C/C(CC(=O)NC1CCCCC1)=N\NC(=O)Cc1ccc(-c2ccccc2)cc1	none
Cc1cccc(NC(=O)COc2coc(CN3CCN(c4ccccc4)CC3)cc2=O)c1	none
Cc1cccc(N2CCN(CC(O)COc3ccccc3)CC2)c1 (stereo not given)	MARV entry inh inconclusive (no result: SARS PLP yeast)
COc1ccc(C2CC(c3ccc(Cl)cc3)=NN2c2ccc(S(N)(=O)=O)cc2)cc1 (stereo not given)	HCV inh inconclusive (no result: MARV entry inh, LASV entry inh)
Cc1cccn2c(=O)c(/C=C(\C#N)C(=O)NC3CCS(=O)(=O)C3)c(Oc3ccccc3Cl)nc12 (stereo not given)	MARV entry inh inconclusive, FMDV antiviral 20µM
Cc1ccc(Nc2nc3c(c(=O)[nH]2)CCCC3)cc1	HCV inh inconclusive, SARS PLP yeast inconclusive
O=Cc1cc2ccccc2nc1SCc1ccc(Cl)cc1	HCMV inh -82.5, MARV entry inh inconclusive, HCV inh inconclusive, LASV entry inh 10µM
O=C1ON=C(c2ccccc2)/C1=C/c1ccc(-c2ccccc2[N+](=O)[O-])o1	HCMV inh -98.1, MARV entry inh inconclusive, LASV entry inh inconclusive, FMDV antiviral 28.2µM
CCn1c(S[C@@H](C)C(=O)O)nc2sc3c(c2c1=O)CCC3	none (no result: HCMV inh, HCV inh, LASV entry inh, SARS PLP yeast, FMDV antiviral)
COc1ccc(C(=O)NNC(=O)c2ccccn2)cc1	HCMV inh -84, MARV entry inh inconclusive, LASV entry inh inconclusive, FMDV antiviral 1.8µM
COC(COC(N)=O)C1=C(N2CC2)C(=O)C(C)=C(N2CC2)C1=O (stereo not given)	MARV entry inh inconclusive, HCV inh 0.56µM, LASV entry inh 1.3µM (no result: SARS PLP yeast)
CN(C)CC(C)(O)c1ccc2c(c1)CN(Cc1cccn1-c1ncccn1)CCO2 (stereo not given)	none (no result: HCMV inh, MARV entry inh, HCV inh, LASV entry inh, SARS PLP yeast)
CC(C)C(=O)Nc1cccc(NC(=O)c2cccc([N+](=O)[O-])c2)c1	none
COc1ccccc1NC(=O)c1ccc(-c2nc(COc3ccc(C)cc3)c(C)o2)cc1	HCMV inh inconclusive, FMDV antiviral inconclusive (no result: MARV entry inh, HCV inh, SARS PLP yeast)
CCCOc1ccccc1C1NC(=O)NC(C)=C1C(=O)OCc1ccccc1 (stereo not given)	HCMV inh inconclusive, MARV entry inh inconclusive, HCV inh inconclusive, FMDV antiviral inconclusive
O=C1NC(=O)[C@H](c2cn(-c3ccccc3)nc2-c2ccc(F)cc2)N1	none (no result: HCMV inh, HCV inh, LASV entry inh, SARS PLP yeast, FMDV antiviral)
